Results as given in PubChem BioAssay AID1159580 (chemical genetic matrix, 2015).
The whole screen tested about 5,500 compounds, of which about 2,000 (36%) were called active. Inconclusive results (about 18%) are left out. Cut-off read from the data, not from the text of the source: active = normalized growth mostly below about 0.91 (no sharp cut-off); inconclusive = no clear call, values can overlap the other calls; inactive = mostly above about 0.92. The list shows a part of the results.

Experiment: chemical genetic growth profiling, strain panel (AID 1159580);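 note: tested at 20 µM; growth read once vehicle control cultures reached saturation at 30 °C; 1 = growth at the plate median or of vehicle wells; lower values mean less growth of the strain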
Conditions: growth OD

Measured: normalized growth

CN[C@@H]1[C@@H](O[C@H]2O[C@H](CO)[C@@H](N)[C@H](O)[C@H]2O)O[C@H]2C[C@@H](N)[C@H](O[C@H]3[C@H](O)[C@@H](O)[C@H](N)C[C@@H]3N)O[C@@H]2[C@@H]1O
inactive: S. cerevisiae deletion strains, locus YKL009W, strain mrt4, active compounds read low 0.996 | S. cerevisiae deletion strains, locus YKL068W, active compounds read low 1.01 | S. cerevisiae deletion strains, locus YKL085W, strain MDH1 (second series), active compounds read low 0.982 | S. cerevisiae deletion strains, locus YKL085W, strain MDH1, active compounds read low 0.982 | S. cerevisiae deletion strains, locus YKL160W, strain elf1, active compounds read low 1.01 | S. cerevisiae deletion strains, locus YKL190W, strain CNB1, active compounds read low 1 | S. cerevisiae deletion strains, locus YKR001C, strain vps1, active compounds read low 0.989 | S. cerevisiae deletion strains, locus YKR026C, strain gcn3, active compounds read low 1 | S. cerevisiae deletion strains, locus YKR091W, strain srl3, active compounds read low 1 | S. cerevisiae deletion strains, locus YLL001W, strain dnm1, active compounds read low 1.02 | S. cerevisiae deletion strains, locus YLL026W, active compounds read low 1.01 | S. cerevisiae deletion strains, locus YLL041C, strain sdh2, active compounds read low 0.997 | S. cerevisiae deletion strains, locus YLR027C, strain aat2, active compounds read low 1.01 | S. cerevisiae deletion strains, locus YLR039C, strain RIC1, active compounds read low 1.07 | S. cerevisiae deletion strains, locus YLR058C, strain SHM2, active compounds read low 1.01 | S. cerevisiae deletion strains, locus YLR102C, strain apc9, active compounds read low 1.01 | S. cerevisiae deletion strains, locus YLR113W, strain HOG1, active compounds read low 0.939 | S. cerevisiae deletion strains, locus YLR221C, strain rsa3, active compounds read low 1 | S. cerevisiae deletion strains, locus YLR258W, strain gsy2, active compounds read low 1 | S. cerevisiae deletion strains, locus YLR262C, strain YPT6 (second series), active compounds read low 1 | S. cerevisiae deletion strains, locus YLR262C, strain YPT6, active compounds read low 1.05 | S. cerevisiae deletion strains, locus YLR268W, strain sec22, active compounds read low 0.981 | S. cerevisiae deletion strains, locus YLR320W, strain mms22, active compounds read low 0.991 | S. cerevisiae deletion strains, locus YLR330W, strain CHS5, active compounds read low 1.01 | S. cerevisiae deletion strains, locus YLR342W, strain FKS1 (second series), active compounds read low 1.07 | S. cerevisiae deletion strains, locus YLR342W, strain FKS1, active compounds read low 1.02 | S. cerevisiae deletion strains, locus YLR357W, strain rsc2, active compounds read low 0.996 | S. cerevisiae deletion strains, locus YLR370C, strain arc18, active compounds read low 1.01 | S. cerevisiae deletion strains, locus YLR371W, strain rom2, active compounds read low 1.01 | S. cerevisiae deletion strains, locus YLR384C, strain iki3, active compounds read low 1 | S. cerevisiae deletion strains, locus YLR418C, strain cdc73, active compounds read low 0.99 | S. cerevisiae deletion strains, locus YML016C, strain PPZ1, active compounds read low 1 | S. cerevisiae deletion strains, locus YML032C, strain rad52, active compounds read low 1.01 | S. cerevisiae deletion strains, locus YML120C, strain ndi1, active compounds read low 1 | S. cerevisiae deletion strains, locus YML124C, strain tub3, active compounds read low 0.995 | S. cerevisiae deletion strains, locus YMR058W, strain fet3, active compounds read low 1.02 | S. cerevisiae deletion strains, locus YMR078C, strain ctf18, active compounds read low 1.02 | S. cerevisiae deletion strains, locus YMR125W, strain sto1, active compounds read low 0.988 | S. cerevisiae deletion strains, locus YMR129W, active compounds read low 0.986 | S. cerevisiae deletion strains, locus YMR205C, strain PFK2, active compounds read low 1.02 | S. cerevisiae deletion strains, locus YMR223W, strain ubp8, active compounds read low 0.913 | S. cerevisiae deletion strains, locus YMR231W, strain pep5, active compounds read low 1.01 | S. cerevisiae deletion strains, locus YMR263W, strain SAP30, active compounds read low 0.991 | S. cerevisiae deletion strains, locus YMR307W, strain GAS1, active compounds read low 1.03 | S. cerevisiae deletion strains, locus YNL067W, strain RPL9B, active compounds read low 0.988 | S. cerevisiae deletion strains, locus YNL071W, strain lat1, active compounds read low 0.995 | S. cerevisiae deletion strains, locus YNL128W, strain TEP1, active compounds read low 1.03 | S. cerevisiae deletion strains, locus YNL153C, strain GIM3, active compounds read low 0.98 | S. cerevisiae deletion strains, locus YNL183C, strain NPR1, active compounds read low 0.916 | S. cerevisiae deletion strains, locus YNL209W, strain ssb2, active compounds read low 0.996 | S. cerevisiae deletion strains, locus YNL233W, strain BNI4, active compounds read low 1 | S. cerevisiae deletion strains, locus YNL248C, strain rpa49, active compounds read low 0.999 | S. cerevisiae deletion strains, locus YNL250W, strain rad50, active compounds read low 1.01 | S. cerevisiae deletion strains, locus YNL271C, strain bni1, active compounds read low 0.997 | S. cerevisiae deletion strains, locus YNL298W, strain CLA4, active compounds read low 1.01 | S. cerevisiae deletion strains, locus YNL307C, strain MCK1, active compounds read low 1.02 | S. cerevisiae deletion strains, locus YNL322C, strain KRE1 (second series), active compounds read low 1 | S. cerevisiae deletion strains, locus YNL322C, strain KRE1, active compounds read low 1.01 | S. cerevisiae deletion strains, locus YNR049C, strain mso1, active compounds read low 0.999 | S. cerevisiae deletion strains, locus YNR052C, strain pop2, active compounds read low 0.996 | S. cerevisiae deletion strains, locus YOL006C, strain TOP1, active compounds read low 1 | S. cerevisiae deletion strains, locus YOL012C, strain htz1 0.612 | S. cerevisiae deletion strains, locus YOL147C, strain pex11, active compounds read low 1 | S. cerevisiae deletion strains, locus YOR001W, strain rrp6, active compounds read low 1 | S. cerevisiae deletion strains, locus YOR061W, strain CKA2, active compounds read low 1.01 | S. cerevisiae deletion strains, locus YOR069W, strain VPS5, active compounds read low 1 | S. cerevisiae deletion strains, locus YOR070C, strain gyp1, active compounds read low 1 | S. cerevisiae deletion strains, locus YOR080W, strain dia2, active compounds read low 1.01 | S. cerevisiae deletion strains, locus YOR083W, strain WHI5, active compounds read low 1.01 | S. cerevisiae deletion strains, locus YOR106W, strain vam3, active compounds read low 1.01 | S. cerevisiae deletion strains, locus YOR136W, strain idh2, active compounds read low 1.01 | S. cerevisiae deletion strains, locus YOR144C, strain elg1, active compounds read low 1 | S. cerevisiae deletion strains, locus YOR184W, strain ser1, active compounds read low 1.03 | S. cerevisiae deletion strains, locus YOR231W, strain MKK1, active compounds read low 0.951 | S. cerevisiae deletion strains, locus YOR265W, strain rbl2, active compounds read low 1.01 | S. cerevisiae deletion strains, locus YOR270C, strain vph1, active compounds read low 1.2 | S. cerevisiae deletion strains, locus YOR290C, strain snf2, active compounds read low 0.991 | S. cerevisiae deletion strains, locus YOR316C, strain cot1, active compounds read low 1.01 | S. cerevisiae deletion strains, locus YPL051W, strain arl3, active compounds read low 1.02 | S. cerevisiae deletion strains, locus YPL055C, strain LGE1, active compounds read low 0.984 | S. cerevisiae deletion strains, locus YPL078C, strain atp4, active compounds read low 1.03 | S. cerevisiae deletion strains, locus YPL106C, strain sse1, active compounds read low 0.975 | S. cerevisiae deletion strains, locus YPL240C, strain hsp82, active compounds read low 0.995 | S. cerevisiae deletion strains, locus YPL241C, strain CIN2, active compounds read low 1 | S. cerevisiae deletion strains, locus YPL256C, strain CLN2, active compounds read low 1.02 | S. cerevisiae deletion strains, locus YPR119W, strain clb2, active compounds read low 1.01 | S. cerevisiae deletion strains, locus YPR141C, strain kar3, active compounds read low 1 | S. cerevisiae deletion strains, locus YPR163C, strain tif3, active compounds read low 1 | S. cerevisiae deletion strains, locus YPR167C, strain met16, active compounds read low 0.991 | S. cerevisiae deletion strains, strain wtn01, active compounds read low 0.988 | S. cerevisiae strains, strain wild type, active compounds read low 1.02
